# This is a sample that favours compounds with a hit; in the whole collection about 19% have one here.
# HT1080NT lethal = kills 2HG-producing HT-1080-NT fibrosarcoma cells. HT-1080-NT fibrosarcoma viability, CellTiter-Glo ATP luminescence, 48 h. Potency, µM (doses to about 46.1 µM), for the others: at the top dose activity, negative = less viability, most hits filed as cytotoxic. hit rate 1.6% among 360,000;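 further: NT is the 2HG producing partner of a matched IDH1 knockdown line; potency means the concentration at half of the fitted maximal effect; 0% = DMSO-treated cells and -100% = media-only wells without cells; nearly all actives have a fitted effect of over 55% in size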
#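 750 cells/well, RPMI + 5% FBS; 2 h settle, compound pin-transfer, 48 h at 37 degrees C. CellTiter-Glo 10 min RT, luminescence. Normalized to DMSO and media-only wells.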
# IL-1B inflam inh = inhibitors of inflammasome signaling (IL-1 beta secretion); AID 743279; activity change, % at 57.5 µM; THP-1 LPS/ATP IL-1B secretion, AlphaLISA, 16 h; active compounds read low; hit rate 4.7% among 360,000; in the data active means activity change below about -50%; inconclusive means mostly about -30% to -49%
#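 Secreted IL-1B measured by AlphaLISA bead assay after 16 h compound exposure of THP-1 cells; compounds (final up to 57.5 uM) added 1 h before LPS (250 ng/mL) and ATP (1.25 mM) stimulation; lower signal means less secretion.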
# TDP1 cell CPT = DT40-hTDP1 cell growth loss with CPT | chicken DT40 Tdp1-/-;hTDP1 cells + 20 nM CPT, ATP luminescence, 48 h | Potency, µM (series often up to 46.2 µM), for the others: at the top dose activity change, negative = growth inhibition, actives largely listed as inhibitors | hit rate 12% among 420,000 | AID 686979; further: potency means the concentration at half of the fitted maximal effect; nearly all actives have a fitted effect of over 55% in size
#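 Cell growth measured by CellTiter-Glo luminescence after a minimum 48 h, 37 C compound exposure with 20 nM CPT in Tdp1-knockout DT40 cells stably expressing hTDP1, seeded 400/well; qHTS titration format.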
# ELG1 DNA repair = ELG1-dependent DNA repair inhibition; HEK293T ELG1-luciferase reporter, luminescence, 16 h; DNA damage induced by 5-fluorouridine; Potency, µM (doses to about 46.1 µM), for the others: at the top dose activity change, negative = inhibition, hits mostly inhibitors; hit rate 2.3% among 330,000; AID 504467; further: potency means the concentration at half of the fitted maximal effect; nearly all actives have a fitted effect of over 55% in size
#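 In this reporter screen, reduction of luminescence relative to DMSO vehicle indicated activity. Compounds and 5-fluorouridine were added together to 2,000 cells per well, incubated for 16 hr at 37 °C, then developed with ONE-Glo.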
# DT40 TDP1 no CPT = qHTS for Inhibitors of human tyrosyl-DNA phosphodiesterase 1 (TDP1): qHTS in cells in absence of CPT; DT40 Tdp1-/- hTDP1 cells, no CPT, ATP luminescence, 48 h; AID 686978, 2013; Potency, µM (doses to about 46.2 µM), inactives show top-dose activity change, negative = growth inhibition, actives largely listed as inhibitors; hit rate 15% among 420,000; further: potency means the concentration at half of the fitted maximal effect; nearly all actives have a fitted effect of over 55% in size
#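 Growth kinetics read by CellTiter-Glo luminescence after ≥48 hr at 37 °C. Cells: DT40 Tdp1-/- stably carrying human TDP1, 400 per well, compound exposure in the absence of CPT (DMSO vehicle).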
# HT1080 IDH1KD tx = toxicity to HT-1080 IDH1 knockdown cells (counter line) | HT-1080 IDH1 knockdown viability, ATP luminescence, 48 h | hit rate 2% among 360,000 | Potency, µM (highest dose often 46.1 µM), without a hit: top-dose activity, negative = toxicity, usual class: cytotoxic;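 further: potency means the concentration at half of the fitted maximal effect; 0% = DMSO wells and -100% = cell-free medium wells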
#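 CellTiter-Glo luminescence after 48 h compound exposure at 37 degrees C of IDH1-knockdown HT-1080 cells in 5% FBS RPMI. %Activity scaled between DMSO wells and cell-free media wells, with curves fitted and assigned curve classes.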
# Numbers without * were called inactive; u = inconclusive; x = no result given; [ ] = dose if it differs, or a comment. Unless noted, the call rests on the fitted dose curve; in most records, active means well fitted curve in the direction sought with a large enough effect; inconclusive means small, poorly fitted or top-dose-only effect, or another doubt; inactive means no such curve, though single readings can be large; an effect the other way counts as inactive or inconclusive. Unless noted, on the % scale 0 is the no-effect control and ±100 the full control effect.
SMILES,HT1080NT lethal,IL-1B inflam inh,TDP1 cell CPT,ELG1 DNA repair,DT40 TDP1 no CPT,HT1080 IDH1KD tx
O=C(CSc1ncnc2c1oc1ccccc12)N1CCN(c2ccccc2)CC1,5.4%,45.6,u,x,29.1µM*,2.4%
C#Cc1ccc([C@H]2C=C(C(=O)N3CCN(Cc4ccccc4)CC3)O[C@@H](OCC)[C@@H]2CCCO)cc1,5.4%,-23.2,u,-7.5%,u,4.0%
CC(=O)Nc1ccc(-c2ccnc3c2CC(C)(C(=O)NCc2ccc(N(C)C)cc2)O3)cc1 (centres undefined),u,u,u,x,u,-46.6%
Cc1ccc(C(=O)N2CCCC(CCC(=O)N3CCN(c4ccccn4)CC3)C2)cc1 (centres undefined),-7.0%,u,u,-22.9%,u,0.3%
Cc1ccc(N2CCN(C(=O)N3CCCC3)CC2)cc1C,3.4%,-9.3,20.6µM*,-17.1%,7.8%,1.9%
Cc1c(C(=O)NCc2cccc(F)c2)oc2c1-c1[nH]ncc1CC2,x,x,-18.4%,x,u,x
Cc1ccc(-c2csc(N/N=C/C=C/c3ccccc3)n2)cc1,4.5%[9.24 µM],-28.1,u,0.0%,u,u
N=c1c(S(=O)(=O)c2ccccc2)cc2c(=O)n3ccccc3nc2n1Cc1cccnc1,6.1%,0.8,u,-0.7%,-29.6%,-0.9%
Cc1cc(NC(=O)c2cc(C(C)(C)C)oc2C)no1,-9.7%,4.0,u,-1.2%,-28.6%,1.9%
CCCc1nc2ccccc2c(=O)n1NC(=O)c1c(O)c2cccc3c2n(c1=O)CCC3,12.0%,5.4,u,u,16.4µM*,2.4%
CCCC(c1nnnn1CCOC)N1CCN(c2nc3ccccc3s2)CC1 (centres undefined),-12.1%,-14.9,u,u,u,-17.3%
O=C(c1cc(COc2cccc(C(F)(F)F)c2)on1)N1CCCC1,0.5%,u,u,x,u,-10.8%
O=C(Nc1ccccc1)c1ccccc1N=Cc1cccc(O)c1,-11.1%,-6.0,-26.5%,-8.8%,u,-3.6%
Cc1ccc(C(=O)OCn2ncc(Cl)c(Cl)c2=O)cc1,5.8µM*,-99.1*,1.84µM*,7.31µM*,2.59µM*,5.17µM*
COc1ccc(CNC(=O)c2cn(Cc3ccccc3OC)c(=O)s2)cc1,-4.1%,-14.4,-29.9%,x,-24.3%,-3.8%
Cc1ccc(NCc2nnc(SCC(=O)NNC(=O)Cc3ccccc3)n2C)cc1,5.4%,14.9,-6.2%,-3.0%,15.5%,5.0%
Cc1noc2ncnc(N3CCCC(C(=O)NCCC(C)C)C3)c12 (centres undefined),x,x,8.2µM*,x,7.31µM*,x
CC1(c2nnnn2Cc2ccccc2)CCC(=O)N1Cc1cccc(C(F)(F)F)c1 (centres undefined),7.6%,1.8,-1.8%,x,-22.2%,12.5%
CCOc1cc(C(=S)N2CCOCC2)ccc1OS(=O)(=O)c1ccc(NC(C)=O)cc1,-2.3%,-52.8*,10.3µM*,u,16.4µM*,-1.5%
O=C(Nc1ccc(Cl)c(C(F)(F)F)c1)c1ccco1,-4.9%,u,-20.6%,9.1%,u,-1.0%
COc1ccccc1Cc1c(-c2ccc(C#N)cc2)nc2c(Cl)cc(C(F)(F)F)cn12,-9.1%,27.7,23.1µM*,x,14.6µM*,-2.9%
COc1ccc(-n2nc3c(c2NC(=O)CCCl)CSC3)cc1,4.8%,-3.6,u,4.9%,18.4µM*,5.0%
CN(C)c1ccc(/C=C/c2c(F)cnc3ccccc23)cc1,x,x,7.94µM*,x,3.16µM*,x
O=c1[nH]c(SCc2ccc(F)cc2Cl)nc2ccccc12,1.4%,10.1,-42.4%,5.2%,20.6µM*,-2.1%
CC(=O)N1CCN(c2ccc(Nc3ncnc4c3oc3ccccc34)cc2)CC1,-17.7%,-81.1*,14.6µM*,u,10.3µM*,u
SMILES,HT1080NT lethal,IL-1B inflam inh,TDP1 cell CPT,ELG1 DNA repair,DT40 TDP1 no CPT,HT1080 IDH1KD tx
COc1ncc2nc(CCc3ccccc3)c(=O)n(CCC#N)c2n1,x,x,-2.4%,x,-29.3%,x
CCCn1c(CN2CCN(C(=O)OCC)CC2)nc2cc(NC(=O)CC)ccc21,7.31µM*,44.9,3.26µM*,u,4.61µM*,5.8µM*
Cc1ccccc1NS(=O)(=O)c1ccc(C(=O)NCc2ccccc2CN2CCCC2)cc1,-8.0%,u,u,x,23.1µM*,-18.0%
CCCCCCN1CCN(C2CN(Cc3cn(Cc4cccc(Cl)c4)nn3)S(=O)(=O)C2)CC1 (centres undefined),u,u,18.4µM*,x,u,-38.3%
CC1CCCN(C(=O)c2ccc(S(=O)(=O)N3CCC(c4nc5ccccc5s4)CC3)cc2)C1 (centres undefined),u,-70.5*,11.6µM*,x,6.51µM*,-6.2%[9.24 µM]
C=C1NN(C(C)C(=O)O)C(=O)N1c1ccc(OCc2ccccc2)cc1 (centres undefined),x,x,-22.7%,x,-10.0%,x
CCOc1cc2c(cc1OCC)C(CC(=O)OC)N(C(=O)Nc1cc(OC)ccc1OC)CC2 (centres undefined),x,x,20.6µM*,x,14.6µM*,x
O=C(/C=C/[C@H]1O[C@@H](n2ccc(=O)[nH]c2=O)[C@H](O)[C@@H]1O)NCc1cccc2ccccc12,25.5%,-5.9,4.6%,x,20.6%,23.2%
CCCSc1ncc(Cl)c(C(=O)Nc2ccc(S(=O)(=O)Nc3ncccn3)cc2)n1,-8.5%,-3.7,-6.3%,u,-4.8%,-9.0%
CC1C(c2ccccc2)=Nn2c(=O)n(-c3ccccc3)c(=O)n21 (centres undefined),-1.8%,41.1,u,x,23.1µM*,3.4%
Cc1ccc(-n2nc3c(=O)n(CC(=O)NCc4ccccn4)nc(C)c3c2C)cc1,1.4%,-8.6,-8.7%,-14.3%,-25.2%,-0.3%
CCOc1ccc(S(=O)(=O)N2CCN(c3ccccc3)CC2)c2cccnc12,-1.2%,-1.4,-0.3%,-21.6%,-0.9%,-2.3%
O=C(COC(=O)CSc1ccc(Cl)cc1)NCCc1ccccc1,-18.3%,-3.7,u,5.2%,-14.5%,-9.9%
CCOC(=O)N1CCN(C(=O)c2ccc(NS(=O)(=O)c3ccc(C)cc3)cc2)CC1,-6.3%,0.0,18.4µM*,-23.2%,13µM*,-0.6%
O=[N+]([O-])c1ccc(Sc2ncccn2)c([N+](=O)[O-])c1,29.1µM*,x,0.82µM*,u,0.92µM*,13µM*
C=C(C)C1CC=C(C)/C(=N\NC(=O)CNc2cccc3ccccc23)C1 (centres undefined),-0.6%,-2.9,-11.8%,6.3%,-24.1%,-0.3%
CC1CCC(NC(=O)C2c3ccccc3C(=O)N2Cc2cccs2)CC1 (centres undefined),7.1%,-2.1,u,-1.1%,u,19.1%
O=C(OCc1cn([C@@H]2CN(Cc3cccs3)[C@@H](c3ccc(Cl)cc3)C[C@H]2O)nn1)c1ccccc1,2.6%,-19.6,u,x,u,8.3%

# Screens as filed in PubChem BioAssay.
